# Hits are enriched below; roughly 2.2% of the tested compounds scored in any of these assays.
# TrxR1 substrate: substrates of rat thioredoxin reductase 1 | purified TrxR1 substrate turnover, NADPH consumption readout | Potency, µM (top dose mostly 114 µM), inactives show at the top dose activity change, negative = substrate turnover | hit rate 0.01% among 390,000 | AID 588456; note: potency is the fitted concentration of half-maximal effect; % is set by controls: 0 for no effect and ±100 for the full control effect; nearly all actives have a fitted effect of over 50% in size
#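 Rat TrxR1, dispensed at 90 nM, was prereduced with 400 uM NADPH (final) for 5 min at ~22 deg C, then incubated with compound 15 min before 400 uM selenite. A first-read NADPH fluorescence drop versus no-compound background flagged substrates.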
# TrxR1 inh: rat TrxR1 inhibition; O89049; recombinant rTrxR1, NADPH fluorescence consumption, selenite substrate; Potency, µM (titrated, usually from 114 µM), for inactives: at the top dose activity change, negative = inhibition, hits mostly inhibitors; hit rate 1% among 390,000; note: potency is the fitted concentration of half-maximal effect; % is set by controls: 0 for no effect and ±100 for the full control effect; nearly all actives have a fitted effect of over 65% in size
#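 Rat TrxR1 (90 nM in the dispensed reagent) was pre-reduced with 400 uM NADPH for 5 min at room temperature, then incubated with compound for 15 min. After 400 uM selenite was added, NADPH fluorescence (Ex 340/Em 450 nm) was followed for 8 min.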
# IL2 activator: activators of IL-2. IL-2 activation reporter assay, cell-based qHTS; stimulated with anti-CD3/CD4/CD28 beads; in transgenic mouse T cells. activation, % (series mostly up to about 46 µM). hit rate 0.065% among 360,000. AID 652025; in the data active = activation above about 50%; inconclusive = mostly about 30% to 49%; note: 0% is about no effect
#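 EGFP and DsRed fluorescence is measured by plate cytometry in unstimulated transgenic mouse T cells exposed to compound for 60 minutes, then stimulated 18 hours at 37 degrees C with anti-CD3/anti-CD4 beads plus anti-CD28.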
# BRCA1 expr act: increases BRCA1 expression; MCF7-BRCA1-FFLuc reporter, luminescence, 48 h; response scale: scaled: vehicle 0%, 10 µM genistein 100%; Potency, µM (titrated, usually from 46.1 µM), inactives show at the top dose activation, actives largely listed as activators; hit rate 1.1% among 380,000; AID 624202; note: potency is the fitted concentration of half-maximal effect; nearly all actives have a fitted effect of over 80% in size
#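 Cells: MCF7-BRCA1-FFLuc, 2000/well. Exposure: 48 h, 37 °C, 5% CO2. Read: luminescence, 15 min post-substrate. Controls: genistein 10 microM (maximal activation), DMSO (neutral).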
# mIDH1 inhibitor: inhibitors of human mutant IDH1 R132H; O75874; IDH1-R132H enzyme, NADPH consumption, diaphorase/resazurin fluorescence; Potency, µM (doses to about 76.6 µM), without a hit: at the top dose activity change, negative = inhibition, usual class: inhibitors; hit rate 0.093% among 390,000; note: potency is the fitted concentration of half-maximal effect; % is set by controls: 0 for no effect and ±100 for the full control effect; nearly all actives have a fitted effect of over 65% in size
# Target sequence (O75874 whole entry R132H, stated change not applied): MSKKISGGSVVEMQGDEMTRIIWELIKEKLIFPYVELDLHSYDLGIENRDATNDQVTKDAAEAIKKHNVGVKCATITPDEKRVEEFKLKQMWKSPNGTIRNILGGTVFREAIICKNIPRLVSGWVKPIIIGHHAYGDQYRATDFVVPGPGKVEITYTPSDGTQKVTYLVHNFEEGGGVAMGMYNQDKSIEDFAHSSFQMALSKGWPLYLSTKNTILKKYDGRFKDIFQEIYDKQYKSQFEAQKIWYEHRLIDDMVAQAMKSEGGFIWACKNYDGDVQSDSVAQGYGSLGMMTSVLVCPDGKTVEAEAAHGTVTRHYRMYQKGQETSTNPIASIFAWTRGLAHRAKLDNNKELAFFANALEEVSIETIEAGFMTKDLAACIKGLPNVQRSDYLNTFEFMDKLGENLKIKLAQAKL
#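 IDH1-R132H (0.5 ug/mL) preincubated 30 min with compound, then NADPH (0.016 mM) and alpha-KG (2 mM) added; 80 min at RT, pH 7.5. Remaining NADPH coupled via diaphorase/resazurin to fluorescence (540/590 nm); concentration-response curves normalized to no-enzyme control.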
# Giardia killer: kills Giardia lamblia. Giardia lamblia trophozoite viability. activity change, % at 7.66 µM, hits read low. hit rate 0.15% among 340,000; in the data active = activity change below about -80%; inconclusive = between about -30% and that limit;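 note: parasites exposed to compound for two days anaerobically before the ATP read; % is set by controls: 0 for no effect and ±100 for the full control effect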
#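 Giardia lamblia trophozoites (100 cells/well) were incubated with compounds for 48 h at 37 deg C under anaerobic conditions. Viability was read as ATP content by one-step luminescence after 15-30 min at room temperature.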
# Resorufin autofl: counter-screen for mutant IDH1 inhibitors: fluorescence interference; AID 623980; 750 tested, under 10 active; shares compounds with mIDH1 inhibitor; Resorufin detection reagent fluorescence interference, cell-free; inhibition of signal, % at 51.2 µM;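 note: 0% = wells with normal resorufin and full inhibition = wells lacking resorufin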
# IDH1 WT: wild-type IDH1 (human) inhibition counterscreen. shares compounds with mIDH1 inhibitor. WT IDH1 enzyme, NADPH diaphorase/resazurin fluorescence. Potency, µM (series often up to 115 µM), inactives show top-dose activity change, negative = inhibition, hits mostly inhibitors. hit rate 9% among 750. AID 623995;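 note: potency is the fitted concentration of half-maximal effect; 0% = full WT IDH1 enzyme control and full inhibition = no enzyme wells; nearly all actives have a fitted effect of over 55% in size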
# Target sequence (O75874 whole entry, looked up): as the sequence (O75874 whole entry R132H, stated change not applied) above, with H132R counted along it
# IDH1 R132H conf: inhibits human mutant IDH1 enzyme in cherrypick confirmation | IDH1 R132H enzyme, NADPH diaphorase/resazurin fluorescence | shares compounds with mIDH1 inhibitor | hit rate 83% among 750 | Potency, µM (doses to about 76.6 µM), inactives show top-dose activity change, negative = inhibition, most hits filed as inhibitors; note: potency is the fitted concentration of half-maximal effect; nearly all actives have a fitted effect of over 50% in size
# The depositor's hits bear a star; ? = inconclusive; / = no result given; [ ] = another dose, or the depositor's remark. Unless noted, calls come from the whole dose curve; as a rule, active = well fitted curve in the direction sought with a large enough effect; inconclusive = small, poorly fitted or top-dose-only effect, or another doubt; inactive = no such curve, though single readings can be large; an effect the other way counts as inactive or inconclusive.
SMILES,TrxR1 substrate,TrxR1 inh,IL2 activator,BRCA1 expr act,mIDH1 inhibitor,Giardia killer,Resorufin autofl,IDH1 WT,IDH1 R132H conf
O=C(CSc1ccccn1)Nc1nc2ccccc2s1,-1%,-9%,-2,55%,8%,-2,/,/,/
Cc1ccc(Cl)cc1N1CCN(C(=O)COc2cc(=O)n(C)c3ccccc23)CC1,2%,33%,/,0%,12%,/,/,/,/
N#C/C(=C\c1ccccc1)C(=O)Nc1ccccn1,52%,-2%,0,-15%,-8%,-11,/,/,/
Cc1ccc2oc(=O)c(-c3nc4ccc(C)cc4[nH]3)cc2c1,-8%[57.1 µM],-9%[57.1 µM],/,/,0%,/,/,/,/
COc1cc2c(-c3ccc(O)cc3)nc3c(c(C)nn3-c3ccccc3)c2cc1OC,51%,-22%,0,-78%,?,6,2,7%,11µM*
CCn1c(=O)c2cc(C(=O)N(C)c3cc(C)ccc3OC)sc2c2ccccc21,-10%,8%,-1,-33%,?,11,-6,1%,32µM*
COc1ccc(CNC(=O)Cn2ccc3cc(S(=O)(=O)N4CCCCC4)ccc32)cc1OC,-5%,14%,/,/,-2%,/,/,/,/
O=C(O)c1cccc(N2C(=O)C=CC2=O)c1,/,/,-1,0%,3%,/,/,/,/
CC(=O)Nc1ccc(NC(=O)/C=C/c2ccc3c(c2)OCO3)cc1,13%[57.1 µM],9%[57.1 µM],1,-16%,1%,0,/,/,/
COC(=O)c1ccc(C2c3c(-c4ccccc4O)n[nH]c3C(=O)N2Cc2cccnc2)cc1 (configuration not stated),-4%,6%,/,/,?,/,5,0%,40µM*
Cc1cc(C)nc(N/N=C/C2=C(N3CCOCC3)C(=C/c3ccccc3)/CC2)n1,-14%,-25%,1,-52%,29µM*,10,-4,2%,20µM*
Cc1ccc(NC(=O)/C=C/c2ccc(Cl)cc2)nc1,-10%[57.1 µM],25%[57.1 µM],0,?,6%,-29,/,/,/
Cc1ccc(S(=O)(=O)Nc2ccc(S(=O)(=O)Nc3nccs3)cc2)cc1C,0%,22%,1,-12%,52µM*,-4,2,15%,45µM*
CC1CC=CC2C1C(=O)N(Cc1ccccc1)C2c1ccc(F)c(-c2ccc(N(C)C)cc2)c1 (configuration not stated),32%,3%,/,/,/,-15,/,/,/
O=C1C(=O)N(C2CCN(S(=O)(=O)c3ccccc3)CC2)CCN1Cc1ccccc1,2%[57.1 µM],18%[57.1 µM],/,/,-4%,/,/,/,/
CCOc1ccc(CC(=O)Nc2c(C(=O)c3ccccc3)oc3ccc(OC)cc23)cc1OCC,7%[11.4 µM],8%,/,-20%,1%,/,/,/,/
COc1cccc2cc(CC(=O)c3cc(C)ccc3C)c(=O)oc12,-3%,9%,0,98%,0%,4,/,/,/
Cc1cccc(NC(=O)COc2ccc(/C=C\c3[nH]c(=O)[nH]c(=O)c3[N+](=O)[O-])cc2)c1,-5%[57.1 µM],-15%[57.1 µM],2,6%,52µM*,11,11,?,32µM*
Cc1ccc(N(C(=O)C(F)(F)F)C(C(=O)NC2CCCCC2)c2cccs2)cc1 (configuration not stated),12%,22%,-3,-12%,?,11,0,-8%,11µM*
COc1cccc(Cn2c(=O)n(-c3cccc(Cl)c3)c(=O)c3c4c(sc32)CN(C(C)=O)CC4)c1,-1%,-6%,/,-43%,?,/,0,14µM*,14µM*
O=S(=O)(/N=C(/Nc1ccc(Cl)c(S(=O)(=O)Nc2ccccc2Cl)c1)c1ccc(F)cc1)c1ccccc1,-11%,-3%,2,-37%,?,-17,-1,3%,?
Cc1ccc(S(=O)(=O)N2CCN(c3nc(-c4ccc(CN5CCNCC5)s4)nc4ccccc34)CC2)cc1,-7%,-3%,/,-12%,/,25,/,/,/
Cc1cc(C)nc(SCC(=O)NC2=NN=C(c3ccc(Br)cc3)CS2)n1,10%,-12%,-5,-74%,?,-18,-3,140%,45µM*
COc1cccc(C2c3c(-c4ccccc4)n[nH]c3C(=O)N2c2ccc(C(=O)O)cc2)c1 (configuration not stated),12%[57.1 µM],11%,0,19%,?,-12,1,?,20µM*
COc1cc(NC(=O)c2cc(-c3cccc(OC)c3)n[nH]2)cc(OC)c1,5%,16%,/,/,-15%,/,/,/,/
SMILES,TrxR1 substrate,TrxR1 inh,IL2 activator,BRCA1 expr act,mIDH1 inhibitor,Giardia killer,Resorufin autofl,IDH1 WT,IDH1 R132H conf
O=C(NC1CCCC1)C(c1ccc(F)cc1)N(C(=O)Cc1cccs1)c1ccc2c(c1)OCCO2 (configuration not stated),8%[57.1 µM],3%[57.1 µM],2,8%,10µM*,-2,6,-8%,6.3µM*
CN(CC(=O)Nc1cccc(F)c1)S(=O)(=O)c1ccc2c(c1)n(C)c(=O)c(=O)n2C,-1%,-6%,/,/,-9%,/,/,/,/
CCc1cccc(C)c1Nc1c(-c2ccc(N(C)C)cc2)nc2cnccn12,-2%,2%,/,-51%,32µM*,/,-9,-7%,16µM*
COCCN1C(=O)/C(=C/c2ccc(OCc3ccc(C(=O)O)cc3)c(OC)c2)SC1=Nc1ccccc1,-13%,-23%,0,-42%,21µM*,-7,-1,79µM*,10µM*
CCC(C)Sc1ccc([C@@H]2[C@@H]3C(=O)N(C)C(=O)[C@@H]3[C@]3(C(=O)OC)CCCCN23)cc1OC (some centres not stated),-6%,?,1,-22%,35µM*,16,-7,1%,16µM*
Cc1ccc(C(C(=O)NC2CCCC2)N(C(=O)Cc2cccs2)c2ccc(C)c(C)c2)o1 (configuration not stated),6%[57.1 µM],-4%,0,-51%,5.2µM*,-10,-1,4%,4.5µM*
CSc1ccc(C2c3c(-c4ccccc4O)n[nH]c3C(=O)N2Cc2ccncc2)cc1 (configuration not stated),-4%,22%,/,/,40µM*,/,0,4%,28µM*
Cn1c(=O)c(NC2CCCCC2)c2c3c(cccc31)C(=O)c1ccccc1-2,-8%,1%,-4,-48%,?,9,0,12%,22µM*

# Assay outcomes from PubChem BioAssay.
